# In ChEMBL document CHEMBL3988442, “University of Dundee, Small-Polar-MMV Screening Library” (2021):
# Test system: Trypanosoma cruzi
# Experiment: Trypanosoma cruzi phosphomannomutase and mannose-1-phosphate guanylyltransferase assay
# Type: functional
# Design: scale not given: direction of the effect not stated beside the values
# Conditions: 10 µM
row,SMILES,Percent Effect [%]
1,CN1CC(=O)N(c2cnn(C)c2)CC12CCN(Cc1ccccc1)C2 (stereo not drawn),10.3
2,NC(=O)C(CNC(=O)Cc1ccc(F)cc1)Cc1ccc(F)cc1 (stereo not drawn),-4.19
3,O=C(N1CCOCC1)N1CCc2ncnc(NC3CC3)c2CC1,-7.81
4,Cn1cccc1C(=O)N1CCn2cc(CNC(=O)CC3CC3)nc2C1,4.13
5,Clc1cc(CN2CCCC2Cn2cncn2)c2ncccc2c1 (stereo not drawn),-2.88
6,CCc1nnc2n1CCN(Cc1csc(-c3cnn(C)c3)n1)C2,-3.79
7,COc1ccc(C(CNC(=O)Nc2cn[nH]c2)N2CCOCC2)cc1 (stereo not drawn),4.8
8,Cc1nn(C)c(C)c1C1CCCN1CC(=O)Nc1ccncc1 (stereo not drawn),-3.49
9,Cc1nn(C)c(N(C)C)c1CNC1CCc2c(F)cccc21 (stereo not drawn),4.89
10,Cc1ccccc1C(=O)CN1C(=O)c2ccccc2CS1(=O)=O,-5.41
11,CS(=O)(=O)N1CCC(C(=O)NC(Cc2ccsc2)c2ccccn2)CC1 (stereo not drawn),2.17
12,COc1cccc(Cc2nnc(SC3CCOC3=O)o2)c1 (stereo not drawn),2.04
13,Cc1ccc(N2CCC3(CC2)CC(OCC(=O)N(C)C)CO3)nn1 (stereo not drawn),-0.684
14,CC(NC(=O)NCc1cccnc1N1CCCCC1)c1nccs1 (stereo not drawn),6.37
15,CCc1ccc(NS(=O)(=O)CC2=NC(=O)n3cccc3C2=O)cc1,-0.786
16,c1ncn(CC2CCCN(Cc3nc(C4CC4)no3)C2)n1 (stereo not drawn),8.59
17,N#Cc1ccc(C(=O)N2CCC3(CC2)C(=O)Nc2ccccc23)cn1,-0.684
18,Cc1ccc(-c2nc(CNCCn3cccn3)cs2)o1,1.13
19,Cc1cnc2n(c1=O)CC(C(=O)Nc1ccccc1Cl)CS2 (stereo not drawn),-2.94
20,CCn1c(N)nc2cc(C(=O)NCCc3ccccc3C)cnc21,5.09

row,SMILES,Percent Effect [%]
1,O=C(NCCCN1CCCC1)c1n[nH]c(=O)c2ccccc12,-10.7
2,Cc1nc(CN2CCCC(NCCOCC(F)(F)F)C2)no1 (stereo not drawn),4.44
3,O=C1C[C@H]2[C@@H](CCN2C(=O)c2ccccc2)N1CCN1CCOCC1,0.794
4,CC(C)Oc1ncccc1CNC(=O)N1CCC(C(N)=O)C1 (stereo not drawn),-4.51
5,CNc1nc2c(c(C(=O)N3CCCC3)n1)CN(Cc1nccn1C)CC2,2.38
6,CC(C)NC(=O)c1sccc1N(C)S(=O)(=O)c1ccc(Cl)cc1,-7.5
7,COc1nn(C)c2c1CCCN(C(=O)c1ccccc1)C2,-1.76
8,COCC(=O)N1CC[C@@H]2O[C@H](COCc3ccncc3)CC[C@@H]21,-4.2
9,Fc1ccc(-c2cnc(CN3CCCC3Cn3cccn3)o2)cc1 (stereo not drawn),-4.82
10,O=C(C1CC=CC1)N1CCc2c(COCc3ccncc3)cncc2C1,0.198
11,O=C(NCC(F)(F)F)NC1CCCc2c1cnn2CCO (stereo not drawn),5.36
12,O=C(CCOc1ccccc1)N1CCC(Nc2cccnn2)CC1,2.15
13,Cc1cc(CN2CCN(c3ccc4nncn4n3)C(C)C2)no1 (stereo not drawn),5.8
14,Cc1n[nH]c(C)c1C1COCCN1C(=O)Cc1cccc(F)c1 (stereo not drawn),-6.46
15,CCC(C)(NCC(=O)Nc1ccccc1)c1nc(C)cs1 (stereo not drawn),2.05
16,Cc1ccc(-c2nnc(CN3CCc4cnc(C)nc4C3)o2)cc1,11.2
17,Cc1cccc2c1OCCC2NCc1c(C)nn(C)c1N(C)C (stereo not drawn),-3.95
18,CC(C#N)CSc1ccccc1NCC(=O)NCc1ccccc1 (stereo not drawn),5.49
19,O=C(Cn1cc(I)cn1)N1CCCC1,2.55

# Molecular target: T1, Arginase-2, mitochondrial (Homo sapiens) (UniProt P78540)
# T1 sequence (whole entry): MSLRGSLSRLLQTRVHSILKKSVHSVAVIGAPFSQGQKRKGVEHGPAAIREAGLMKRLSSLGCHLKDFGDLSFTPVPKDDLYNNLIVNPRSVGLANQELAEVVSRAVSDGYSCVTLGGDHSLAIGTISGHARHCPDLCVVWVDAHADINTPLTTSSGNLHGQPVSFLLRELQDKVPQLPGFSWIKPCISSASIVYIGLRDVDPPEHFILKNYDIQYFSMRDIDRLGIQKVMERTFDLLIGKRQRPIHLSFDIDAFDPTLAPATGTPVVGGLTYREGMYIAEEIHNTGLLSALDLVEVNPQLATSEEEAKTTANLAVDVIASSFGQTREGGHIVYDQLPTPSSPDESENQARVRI
# Experiment: in vitro enzyme assay to detect the production of urea directly proportional to the activity of Arginase II; also: in the data most compounds retested in dose-response had high values
# Type: functional
# Design: scale not given: direction of the effect not stated beside the values
# Conditions: 33.3 µM
row,SMILES,Percent Effect [%]
1,CN1CC(=O)N(c2cnn(C)c2)CC12CCN(Cc1ccccc1)C2 (stereo not drawn),-4.39
2,NC(=O)C(CNC(=O)Cc1ccc(F)cc1)Cc1ccc(F)cc1 (stereo not drawn),0
3,O=C(N1CCOCC1)N1CCc2ncnc(NC3CC3)c2CC1,6.67
4,Cn1cccc1C(=O)N1CCn2cc(CNC(=O)CC3CC3)nc2C1,-0.233
5,Clc1cc(CN2CCCC2Cn2cncn2)c2ncccc2c1 (stereo not drawn),-12.4
6,CCc1nnc2n1CCN(Cc1csc(-c3cnn(C)c3)n1)C2,-2.21
7,COc1ccc(C(CNC(=O)Nc2cn[nH]c2)N2CCOCC2)cc1 (stereo not drawn),1.05
8,Cc1nn(C)c(C)c1C1CCCN1CC(=O)Nc1ccncc1 (stereo not drawn),4.41
9,Cc1nn(C)c(N(C)C)c1CNC1CCc2c(F)cccc21 (stereo not drawn),5.75
10,Cc1ccccc1C(=O)CN1C(=O)c2ccccc2CS1(=O)=O,-2.86
11,CS(=O)(=O)N1CCC(C(=O)NC(Cc2ccsc2)c2ccccn2)CC1 (stereo not drawn),1.16
12,COc1cccc(Cc2nnc(SC3CCOC3=O)o2)c1 (stereo not drawn),0.521
13,Cc1ccc(N2CCC3(CC2)CC(OCC(=O)N(C)C)CO3)nn1 (stereo not drawn),2.23
14,CC(NC(=O)NCc1cccnc1N1CCCCC1)c1nccs1 (stereo not drawn),-7.12
15,CCc1ccc(NS(=O)(=O)CC2=NC(=O)n3cccc3C2=O)cc1,-7.57
16,c1ncn(CC2CCCN(Cc3nc(C4CC4)no3)C2)n1 (stereo not drawn),-4.56
17,N#Cc1ccc(C(=O)N2CCC3(CC2)C(=O)Nc2ccccc23)cn1,2.73
18,Cc1ccc(-c2nc(CNCCn3cccn3)cs2)o1,4.6
19,Cc1cnc2n(c1=O)CC(C(=O)Nc1ccccc1Cl)CS2 (stereo not drawn),-1.36
20,CCn1c(N)nc2cc(C(=O)NCCc3ccccc3C)cnc21,15

row,SMILES,Percent Effect [%]
1,O=C(NCCCN1CCCC1)c1n[nH]c(=O)c2ccccc12,2.13
2,Cc1nc(CN2CCCC(NCCOCC(F)(F)F)C2)no1 (stereo not drawn),-1.52
3,O=C1C[C@H]2[C@@H](CCN2C(=O)c2ccccc2)N1CCN1CCOCC1,-2
4,CC(C)Oc1ncccc1CNC(=O)N1CCC(C(N)=O)C1 (stereo not drawn),2.68
5,CNc1nc2c(c(C(=O)N3CCCC3)n1)CN(Cc1nccn1C)CC2,-2.79
6,CC(C)NC(=O)c1sccc1N(C)S(=O)(=O)c1ccc(Cl)cc1,11.8
7,COc1nn(C)c2c1CCCN(C(=O)c1ccccc1)C2,-1.25
8,COCC(=O)N1CC[C@@H]2O[C@H](COCc3ccncc3)CC[C@@H]21,9.24
9,Fc1ccc(-c2cnc(CN3CCCC3Cn3cccn3)o2)cc1 (stereo not drawn),7.22
10,O=C(C1CC=CC1)N1CCc2c(COCc3ccncc3)cncc2C1,-1.2
11,O=C(NCC(F)(F)F)NC1CCCc2c1cnn2CCO (stereo not drawn),12.5
12,O=C(CCOc1ccccc1)N1CCC(Nc2cccnn2)CC1,-0.719
13,Cc1cc(CN2CCN(c3ccc4nncn4n3)C(C)C2)no1 (stereo not drawn),4.63
14,Cc1n[nH]c(C)c1C1COCCN1C(=O)Cc1cccc(F)c1 (stereo not drawn),2.73
15,CCC(C)(NCC(=O)Nc1ccccc1)c1nc(C)cs1 (stereo not drawn),18.6
16,Cc1ccc(-c2nnc(CN3CCc4cnc(C)nc4C3)o2)cc1,-13.9
17,Cc1cccc2c1OCCC2NCc1c(C)nn(C)c1N(C)C (stereo not drawn),7.28
18,CC(C#N)CSc1ccccc1NCC(=O)NCc1ccccc1 (stereo not drawn),14.1
19,O=C(Cn1cc(I)cn1)N1CCCC1,-2.64
